# Data: PubChem BioAssay (EPA / NIEHS)
# Calls of active or inactive are those of the source. Rule for the calls: active = hit-call score of the fitted dose curve at least 0.9, where 1 is the maximum; inactive = score below 0.9.
# Read-out: Nuclear factor erythroid 2-related factor 2 (Homo sapiens) (UniProt Q16236)
# Assay: LTEA_HepaRG_NFE2L2: Life Technologies and Expression Analysis (LTEA) Assay for Nuclear factor erythroid 2-related factor 2 (NFE2L2) Transcription Factor using HepaRG (AID 2283527);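 for outcome: TaqMan qRT-PCR transcript level normalised to ACTB GAPDH and POLR2A housekeeping genes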
# Settings: mRNA level, 48 h; actives raise or lower the signal
# Summary of the method: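 Transcript level of NFE2L2 is the read-out, measured by microfluidic TaqMan qRT-PCR and normalized to three housekeeping genes. Human HepaRG cultures received test chemical for 48 h at up to 100 uM in half-log steps. Gain or loss of signal is fitted relative to 0.5% DMSO.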
# Nuclear factor erythroid 2-related factor 2 (Homo sapiens), sequence (Q16236 whole entry, looked up): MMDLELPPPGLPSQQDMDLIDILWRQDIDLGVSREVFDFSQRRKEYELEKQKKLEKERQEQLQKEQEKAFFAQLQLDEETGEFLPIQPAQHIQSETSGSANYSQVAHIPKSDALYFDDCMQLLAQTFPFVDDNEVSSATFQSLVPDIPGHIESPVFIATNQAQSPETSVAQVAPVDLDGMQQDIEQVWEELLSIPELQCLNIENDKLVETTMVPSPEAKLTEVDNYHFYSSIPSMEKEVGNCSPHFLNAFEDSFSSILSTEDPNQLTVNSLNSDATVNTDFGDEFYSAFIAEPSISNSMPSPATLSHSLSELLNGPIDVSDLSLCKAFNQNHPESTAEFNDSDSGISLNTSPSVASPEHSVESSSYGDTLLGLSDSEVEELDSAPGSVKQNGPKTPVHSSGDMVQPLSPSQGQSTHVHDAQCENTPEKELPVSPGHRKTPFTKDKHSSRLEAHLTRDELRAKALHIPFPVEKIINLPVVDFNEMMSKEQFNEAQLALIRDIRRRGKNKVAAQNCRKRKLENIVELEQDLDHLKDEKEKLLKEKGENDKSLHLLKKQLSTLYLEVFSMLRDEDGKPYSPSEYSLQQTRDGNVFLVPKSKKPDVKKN
SMILES,outcome,AC50
CCOP(=O)(SC(C)CC)N1CCSC1=O (centres undefined),inactive,–
CCCSP(=O)(OCC)Oc1ccc(Br)cc1Cl (centres undefined),inactive,–
CSc1nnc(C(C)(C)C)c(=O)n1N,inactive,–
Cc1ccn2nc(S(=O)(=O)Nc3c(F)cccc3F)nc2n1,inactive,–
CC(C)=CC1C(C(=O)OCN2C(=O)C3=C(CCCC3)C2=O)C1(C)C (centres undefined),inactive,–
FC(F)C(F)(F)OCC(Cn1cncn1)c1ccc(Cl)cc1Cl (centres undefined),–,73.7 µM (active)
CC(C1CC1)C(O)(Cn1cncn1)c1ccc(Cl)cc1 (centres undefined),inactive,–
Cc1cc(C2CC2)nc(Nc2ccccc2)n1,inactive,–
COc1cccc(C(=O)NN(C(=O)c2cc(C)cc(C)c2)C(C)(C)C)c1C,inactive,–
C[N+]1(C)CCCCC1,inactive,–
CC[C@H](C)[C@H]1O[C@]2(C=C[C@@H]1C)C[C@@H]1C[C@@H](C/C=C(\C)[C@@H](O[C@H]3C[C@H](OC)[C@@H](O[C@H]4C[C@H](OC)[C@@H](NC)[C@H](C)O4)[C@H](C)O3)[C@@H](C)/C=C/C=C3\CO[C@@H]4[C@H](O)C(C)=C[C@@H](C(=O)O1)[C@]34O)O2,inactive,–
COP(=O)(OC)C(O)C(Cl)(Cl)Cl (centres undefined),inactive,–
S=C1NCCN1,inactive,–
CCNc1nc(Cl)nc(NC(C)(C)C#N)n1,inactive,–
CON=C(C(=O)OC)c1ccccc1CON=C(C)c1cccc(C(F)(F)F)c1,inactive,–
CCCCOC(=O)c1ccccc1C(=O)O,inactive,–
Nc1nc(N)nc(NC2CC2)n1,inactive,–
C[Si](Cn1cncn1)(c1ccc(F)cc1)c1ccc(F)cc1,–,39.3 µM (active)
CNC(=O)ON=C(SC)C(=O)N(C)C,inactive,–
